NS1 inh – qHTS Assay for Inhibitors of Influenza NS1 Protein Function. Potency, µM (series often up to 46.1 µM), for inactives: top-dose activity, positive = more growth. 270,000 compounds, 0.4% hits; calls by dose curve; note: actives are rising curves; nearly all actives have a fitted effect of over 50% in size
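Read-out: OD600 growth recovery of NS1-expressing budding yeast. Cells grown overnight at 30C in -URA glucose medium, washed, resuspended and diluted 1:100 in 2% galactose assay medium, pH 6.0. Same strain lacking NS1 served as positive control.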
Cruzain noTriton – qHTS Assay for Promiscuous and Specific Inhibitors of Cruzain (without detergent); AID 1476, 2009; Potency, µM, for inactives: max response, negative = inhibition, most hits filed as inhibitors; purified cruzain, Z-FR-AMC fluorescence, no detergent; Cruzipain (Trypanosoma cruzi), P25779; 200,000 compounds, 2.3% hits;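 note: plate controls were enzyme without inhibitor for no effect and buffer without enzyme for full effect; nearly all actives have a fitted effect of over 40% in size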
Target sequence (P25779 123-467 limits assumed): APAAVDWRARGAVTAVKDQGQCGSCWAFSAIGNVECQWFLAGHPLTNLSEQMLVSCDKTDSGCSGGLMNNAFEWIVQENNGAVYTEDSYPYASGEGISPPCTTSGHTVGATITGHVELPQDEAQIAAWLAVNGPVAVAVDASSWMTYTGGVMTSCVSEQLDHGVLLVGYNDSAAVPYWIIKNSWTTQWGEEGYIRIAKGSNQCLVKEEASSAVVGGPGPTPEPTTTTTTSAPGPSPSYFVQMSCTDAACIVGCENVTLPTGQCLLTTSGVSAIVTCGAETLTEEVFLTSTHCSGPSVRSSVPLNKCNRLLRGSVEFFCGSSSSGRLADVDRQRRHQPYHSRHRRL
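Purified cruzain at 1.5 nM, pre-incubated 15 min with compound at room temperature in 100 mM sodium acetate pH 5.5, 5 mM DTT, 0.00005% Triton X-100. Reaction started with 2 uM Z-FR-AMC; AMC fluorescence increase over 60 s gives rate.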
Cruzain Triton – qHTS Assay for Promiscuous and Specific Inhibitors of Cruzain (with detergent). Cruzipain (Trypanosoma cruzi), P25779. AID 1478, 2009. Potency, µM, inactives show max response, negative = inhibition, most hits filed as inhibitors. 200,000 compounds, 0.43% hits. purified cruzain, Z-FR-AMC fluorescence, 0.01% Triton;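 note: plate controls were neutral wells for no effect and buffer without enzyme for full effect; nearly all actives have a fitted effect of over 40% in size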
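Read-out: AMC fluorescence (360 nm excitation, 450 nm emission), four reads over 2 min, first-to-third difference used. Conditions: cruzain 1.5 nM, Z-FR-AMC 2 uM, pH 5.5 acetate, 5 mM DTT, 0.01% Triton X-100.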
* marks the source's active call; other numbers are inactive results; ! = not active in a repeat. This is one part of a sample in which hits are shown more often than they occur. Unless noted, calls come from the whole dose curve; as a rule, active = well fitted curve in the direction sought with a large enough effect; inconclusive = small, poorly fitted or top-dose-only effect, or another doubt; inactive = no such curve, though single readings can be large; an effect the other way counts as inactive or inconclusive. Potency is the fitted concentration of half-maximal effect.

Screening Fc1ccc(N2CCN(c3nc4ccccc4c4nc(-c5cccnc5)nn34)CC2)cc1 returned Cruzain noTriton -5.5% and Cruzain Triton -0.3%.
COC(=O)c1c(-c2cccs2)csc1NC(=O)c1ccc(C(C)(C)C)cc1 was read as Cruzain noTriton inconclusive and Cruzain Triton -3.2%.
COc1ccccc1Nc1nc(-c2ccc(F)cc2)c2c(n1)-c1ccccc1OC2 was read as Cruzain noTriton 10µM* and Cruzain Triton -4.8%.
Screening CNC(=O)[C@H]1O[C@@H](n2cnc3c(N)ncnc32)[C@H](O)[C@H]1O returned NS1 inh inconclusive, Cruzain noTriton 7.1% and Cruzain Triton 5.2%.
`CN(C(=O)c1cc(-c2ccccc2O)on1)c1ccccc1` gave Cruzain noTriton -11.9% and Cruzain Triton -7.5%.
For CCOc1ccc2c(ccc(/C=C\c3cc(C)c4cccnc4c3O)[n+]2C)c1 the results were NS1 inh -41.0%, Cruzain noTriton -0.1% and Cruzain Triton 3.16µM*.
For OC[C@@H]1[C@@H](c2ccccc2)C(c2ccccc2)=NN1c1ccccc1 the results were Cruzain noTriton 28.2µM* and Cruzain Triton -0.3%.
`CC(=O)Nc1ccc2nc(NC(=O)CS(=O)(=O)c3ccc(C)cc3)sc2c1` gave Cruzain noTriton -21.1% and Cruzain Triton -4.1%.
Screening COc1ccc(C(=O)C2CCCN(C(=O)CCc3ccccn3)C2)c(C)c1 (stereo not given) returned NS1 inh -3.0%.
COC(=O)c1nnc(SC)nc1C(=O)OC was read as Cruzain noTriton 2.7% and Cruzain Triton 1.1%.
Cc1ccc(-c2nnc(Nc3ccc(Cl)c(Cl)c3)c3ccccc23)cc1S(=O)(=O)NCCO was read as Cruzain noTriton 14.9% and Cruzain Triton -2.3%.
Screening O=C(N/N=C/c1cccc(Oc2ccc([N+](=O)[O-])cc2[N+](=O)[O-])c1)c1cncc(Br)c1 returned NS1 inh 11.7%, Cruzain noTriton 25.1µM* and Cruzain Triton -2.2%.
For COc1cc2c(cc1OC)-c1cc(N3CCCCCC3)nc(=O)n1CC2 the results were NS1 inh 3.8%, Cruzain noTriton 12.6µM* and Cruzain Triton -15.1%.
For COc1ccc2[nH]c3c(NCCN(C(C)C)C(C)C)ncnc3c2c1 the results were NS1 inh -32.1%, Cruzain noTriton 12.6µM* and Cruzain Triton inconclusive.
`O=C(CSc1ccc2ccccc2n1)Nc1nsc(-c2ccc(Cl)cc2)n1` gave NS1 inh -6.8%, Cruzain noTriton 31.6µM*! and Cruzain Triton -0.2%.
Screening COc1ccc(-c2noc(Cn3c(=O)c4ccccc4n(CC(=O)Nc4cccc(C(F)(F)F)c4)c3=O)n2)cc1 returned Cruzain noTriton 15.8µM* and Cruzain Triton -2.5%.
`CC(=O)C(N=Nc1ccccc1)(Sc1nnc(-c2ccccc2)n1-c1ccccc1)C(=O)Nc1ccccc1` (stereo not given) gave NS1 inh inconclusive, Cruzain noTriton 25.1µM* and Cruzain Triton -0.9%.
For ClC=CCl the results were Cruzain noTriton -4.3% and Cruzain Triton 2.7%.
Screening CC(=O)[O-].CC(=O)[O-].CC(=O)[O-].[Cr+3] returned Cruzain noTriton 1.5% and Cruzain Triton 1.3%.
CN(CC(=O)Nc1ccc(C#N)cc1)Cc1ccc(Cl)cc1 was read as NS1 inh -14.6%, Cruzain noTriton 10.8% and Cruzain Triton 0.1%.
For Cc1onc(-c2c(F)cccc2Cl)c1C(=O)Nc1sc2c(c1C#N)CCC(C(C)(C)C)C2 (stereo not given) the results were NS1 inh 4.4%, Cruzain noTriton 10µM* and Cruzain Triton -4.3%.
Screening Cc1ccc(-n2ncc3c(Nc4cccc(C(F)(F)F)c4)ncnc32)cc1C returned Cruzain noTriton -7.7% and Cruzain Triton 1.4%.
Screening O=C(Cc1c(F)cccc1Cl)Nc1nc2ccccc2s1 returned NS1 inh -2.6%.
For CCCN(CCC)CC(O)Cn1cc(/C=C/C(=O)c2ccc(OCC)cc2)c2ccccc21 (stereo not given) the results were Cruzain noTriton 0.3% and Cruzain Triton -8.6%.
Cc1ccc(-c2cc(-c3ccccc3O)nc(N/N=C/c3cccnc3)n2)cc1 was read as NS1 inh 16.7%, Cruzain noTriton 25.1µM* and Cruzain Triton 3.0%.
Screening CC(C)c1ccc(NC2CCCN(C(=O)CCN3CCOCC3)C2)cc1 (stereo not given) returned NS1 inh 0.9%.
`CCOc1ccc(-n2c(=O)c3c(C)c(C)sc3n(CC(=O)N3CCC(C)CC3)c2=O)cc1` gave Cruzain noTriton -6.0% and Cruzain Triton -1.8%.
For CN(C)CCN1CCc2ccccc21 the results were NS1 inh -5.4%, Cruzain noTriton -9.9% and Cruzain Triton -3.3%.
O=C(Nc1nc(-c2ccc3c(c2)Cc2ccccc2-3)cs1)c1ccccc1 was read as NS1 inh 14.3%, Cruzain noTriton 20µM* and Cruzain Triton -0.3%.
Screening CCOC(=O)c1ccc(NC(=O)c2cc3c(n(-c4ccc(C)cc4)c2=O)CC(C)(C)CC3=O)cc1 returned Cruzain noTriton 6.7% and Cruzain Triton -0.1%.
Cc1cc2cc(C(c3nnnn3CC3CCCO3)N3CCCc4ccccc43)c(=O)[nH]c2cc1C (stereo not given) was read as NS1 inh 5.01µM*, Cruzain noTriton 28.1% and Cruzain Triton -8.2%.
Screening O=c1c(-c2ccc(F)c(F)c2)nc2cncnc2n1Cc1ccccc1 returned Cruzain noTriton -1.3% and Cruzain Triton 2.7%.
For COc1cc2c(cc1OC)-c1cc(N3CCCc4ccccc43)nc(=O)n1CC2 the results were NS1 inh -35.7%, Cruzain noTriton 20.5% and Cruzain Triton -10.1%.
For COc1ccc2cc1Oc1ccc(cc1)C[C@@H]1c3c(cc(OC)c4c3Oc3cc5c(cc3O4)CCN[C@H]5C2)CCN1C the results were NS1 inh -7.8%, Cruzain noTriton 1.0% and Cruzain Triton -5.8%.
`Cc1ccc(C(=O)NC(=S)NNS(=O)(=O)c2ccc(C)cc2)cc1` gave NS1 inh -66.6%, Cruzain noTriton -23.9% and Cruzain Triton inconclusive.
Screening Cc1cc(/C=N/NC(=O)CC#N)c(C)n1-c1ccc([N+](=O)[O-])cc1 returned NS1 inh 7.7%.
Screening CCc1c(C)sc2c1CCN(C(=O)Nc1ccc(F)c(Cl)c1)C2c1ccc(F)cc1 (stereo not given) returned Cruzain noTriton 10µM* and Cruzain Triton -1.1%.
`Clc1ccc(/C=N/Nc2nnc(Cl)c3ccccc23)cc1` gave NS1 inh -1.4%, Cruzain noTriton 25.1µM* and Cruzain Triton -1.4%.
`COC(=O)c1nnn(CC(=O)Nc2cc(F)ccc2F)c1C(=O)OC` gave Cruzain noTriton 18.7% and Cruzain Triton 0.7%.
`C[C@@](N)(Cc1ccc(O)c(O)c1)C(=O)O` gave Cruzain noTriton -3.2% and Cruzain Triton -3.6%.
